Assay results published in paper PMC7862700, “An all-to-all approach to the identification of sequence-specific readers for epigenetic DNA modifications on cytosine”.

Tests used:
Assay in all cases: DAPPL (digital affinity profiling via proximity ligation, sequencing); 10 mM Tris-HCl pH 7.5, 50 mM NaCl, 1 mM DTT, 4% glycerol, room temperature, 30 min; GST-TFs on glutathione beads, 16-mer random dsDNA library, 0.1% formaldehyde crosslink after washing; high values mean tight binding
FLI1 = target: T1, FLI1 (Homo sapiens, UniProt Q01543 1-452); details: protein: recombinant; tags: N-terminal GST; dsDNA, one strand shown
T1 sequence: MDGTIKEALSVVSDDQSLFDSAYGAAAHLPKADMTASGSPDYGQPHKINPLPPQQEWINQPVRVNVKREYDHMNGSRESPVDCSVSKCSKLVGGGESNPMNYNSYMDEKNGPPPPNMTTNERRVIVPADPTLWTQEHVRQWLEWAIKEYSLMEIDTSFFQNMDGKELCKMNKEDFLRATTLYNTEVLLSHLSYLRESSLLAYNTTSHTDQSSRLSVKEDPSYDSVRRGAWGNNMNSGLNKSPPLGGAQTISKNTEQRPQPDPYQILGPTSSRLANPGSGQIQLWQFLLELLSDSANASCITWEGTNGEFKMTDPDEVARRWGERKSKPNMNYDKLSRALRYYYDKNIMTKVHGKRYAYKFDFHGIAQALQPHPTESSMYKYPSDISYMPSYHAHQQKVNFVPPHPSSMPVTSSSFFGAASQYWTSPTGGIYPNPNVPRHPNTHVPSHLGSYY
How it was run: (§1)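 A tag-only sample was pooled with DNA-barcoded human transcription factors that had been expressed in yeast as GST fusions and captured on glutathione beads. The pools were incubated for 30 min at room temperature with 200 nmole of a random double-stranded 16-mer DNA library in Tris/NaCl/DTT/glycerol buffer, then washed, crosslinked with 0.1% formaldehyde, proximity-ligated (BsaI/T4 ligase, 1 h, 37 °C), PCR-amplified and sequenced on an Illumina NextSeq500. Binding signal is each hexamer's read frequency for a factor divided by its frequency for the tag-only sample.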

ELK1 = target: T2, ELK1 (Homo sapiens, UniProt P19419 1-428); details: protein: recombinant; tags: N-terminal GST; dsDNA, one strand shown
T2 sequence: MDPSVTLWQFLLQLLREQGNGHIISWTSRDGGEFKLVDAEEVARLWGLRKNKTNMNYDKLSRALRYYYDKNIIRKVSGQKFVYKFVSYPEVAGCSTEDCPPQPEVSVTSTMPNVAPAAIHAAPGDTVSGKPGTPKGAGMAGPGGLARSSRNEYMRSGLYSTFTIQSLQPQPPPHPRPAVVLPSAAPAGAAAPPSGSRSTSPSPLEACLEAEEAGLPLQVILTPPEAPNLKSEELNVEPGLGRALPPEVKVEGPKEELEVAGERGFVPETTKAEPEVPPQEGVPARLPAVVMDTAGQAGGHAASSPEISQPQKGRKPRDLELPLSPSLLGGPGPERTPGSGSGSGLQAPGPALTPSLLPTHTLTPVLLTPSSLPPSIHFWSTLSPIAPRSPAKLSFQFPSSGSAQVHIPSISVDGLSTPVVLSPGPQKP
How it was run: as §1

GABPA = target: T3, GABPA (Homo sapiens, UniProt Q06546 1-454); details: protein: recombinant; tags: N-terminal GST; dsDNA, one strand shown
T3 sequence: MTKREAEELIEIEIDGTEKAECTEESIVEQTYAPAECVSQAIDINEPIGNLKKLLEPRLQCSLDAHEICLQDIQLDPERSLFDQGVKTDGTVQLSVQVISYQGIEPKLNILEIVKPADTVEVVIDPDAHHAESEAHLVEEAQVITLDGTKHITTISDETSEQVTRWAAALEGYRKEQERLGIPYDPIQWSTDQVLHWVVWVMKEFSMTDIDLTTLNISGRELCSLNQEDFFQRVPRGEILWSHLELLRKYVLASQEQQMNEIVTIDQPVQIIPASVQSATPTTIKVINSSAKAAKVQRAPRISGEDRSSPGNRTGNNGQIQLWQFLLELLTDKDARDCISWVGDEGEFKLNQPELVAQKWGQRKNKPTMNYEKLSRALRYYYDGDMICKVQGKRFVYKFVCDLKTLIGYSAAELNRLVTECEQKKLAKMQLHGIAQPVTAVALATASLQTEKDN
How it was run: as §1

ERG = target: T4, ERG (Homo sapiens, UniProt P11308 1-479); details: protein: recombinant; tags: N-terminal GST; dsDNA, one strand shown
T4 sequence: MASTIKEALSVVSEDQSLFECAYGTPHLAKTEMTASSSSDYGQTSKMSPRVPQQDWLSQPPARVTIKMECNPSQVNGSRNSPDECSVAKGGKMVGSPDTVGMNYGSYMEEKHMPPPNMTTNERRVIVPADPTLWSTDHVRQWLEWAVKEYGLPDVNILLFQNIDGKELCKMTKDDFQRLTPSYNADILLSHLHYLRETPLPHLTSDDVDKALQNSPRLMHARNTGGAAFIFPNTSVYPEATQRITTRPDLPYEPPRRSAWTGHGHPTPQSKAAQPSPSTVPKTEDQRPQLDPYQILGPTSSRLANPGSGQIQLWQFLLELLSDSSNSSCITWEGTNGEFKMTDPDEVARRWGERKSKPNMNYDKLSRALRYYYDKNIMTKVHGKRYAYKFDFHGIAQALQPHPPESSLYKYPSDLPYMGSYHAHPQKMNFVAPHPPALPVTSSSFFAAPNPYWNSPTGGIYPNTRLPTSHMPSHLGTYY
How it was run: as §1

ELF1 = ELF1 (Homo sapiens, UniProt P32519 1-619); details: protein: recombinant; tags: N-terminal GST; dsDNA, one strand shown
ELF1, sequence (P32519 whole entry): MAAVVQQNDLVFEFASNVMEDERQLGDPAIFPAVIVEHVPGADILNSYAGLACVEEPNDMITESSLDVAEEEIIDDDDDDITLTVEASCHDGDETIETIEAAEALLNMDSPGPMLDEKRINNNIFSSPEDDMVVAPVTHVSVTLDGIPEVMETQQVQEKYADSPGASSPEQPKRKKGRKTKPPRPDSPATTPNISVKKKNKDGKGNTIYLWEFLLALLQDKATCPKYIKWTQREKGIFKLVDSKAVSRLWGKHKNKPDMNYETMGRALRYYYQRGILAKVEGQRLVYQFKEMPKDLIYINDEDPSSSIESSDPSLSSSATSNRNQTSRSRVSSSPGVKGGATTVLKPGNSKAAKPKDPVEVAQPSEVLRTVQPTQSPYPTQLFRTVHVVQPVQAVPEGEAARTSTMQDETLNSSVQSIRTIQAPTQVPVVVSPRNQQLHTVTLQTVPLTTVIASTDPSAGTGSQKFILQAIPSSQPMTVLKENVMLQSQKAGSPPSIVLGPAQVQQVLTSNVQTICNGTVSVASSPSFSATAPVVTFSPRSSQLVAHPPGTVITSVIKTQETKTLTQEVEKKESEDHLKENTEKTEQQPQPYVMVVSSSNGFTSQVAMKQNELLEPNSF
How it was run: as §1

EHF = target: T5, EHF (Homo sapiens, UniProt Q9NZC4 1-300); details: protein: recombinant; tags: N-terminal GST; dsDNA, one strand shown
T5 sequence: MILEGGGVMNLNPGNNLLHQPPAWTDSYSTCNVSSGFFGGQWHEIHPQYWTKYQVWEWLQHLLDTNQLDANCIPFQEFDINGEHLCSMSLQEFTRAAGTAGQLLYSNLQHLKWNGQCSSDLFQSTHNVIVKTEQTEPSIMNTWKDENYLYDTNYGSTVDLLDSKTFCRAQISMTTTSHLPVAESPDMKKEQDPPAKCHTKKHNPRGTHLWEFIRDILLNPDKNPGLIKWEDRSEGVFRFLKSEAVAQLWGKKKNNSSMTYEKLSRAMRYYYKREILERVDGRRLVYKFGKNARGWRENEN
How it was run: as §1

SPI1 = SPI1 (Homo sapiens, UniProt P17947 1-270); details: protein: recombinant; tags: N-terminal GST; dsDNA, one strand shown
How it was run: as §1

SPIB = SPIB (Homo sapiens, UniProt Q01892 1-262); details: protein: recombinant; tags: N-terminal GST; dsDNA, one strand shown
SPIB, sequence (Q01892 whole entry): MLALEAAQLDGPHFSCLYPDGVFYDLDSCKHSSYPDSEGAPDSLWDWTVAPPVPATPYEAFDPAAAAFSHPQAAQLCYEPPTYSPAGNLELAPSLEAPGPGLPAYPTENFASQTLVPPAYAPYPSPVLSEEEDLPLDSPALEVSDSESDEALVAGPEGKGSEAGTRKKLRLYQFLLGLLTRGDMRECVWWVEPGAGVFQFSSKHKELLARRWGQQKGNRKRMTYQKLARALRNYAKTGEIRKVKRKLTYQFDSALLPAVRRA
How it was run: as §1

ELK3 = target: T6, ELK3 (Homo sapiens, UniProt P41970 1-407); details: protein: recombinant; tags: N-terminal GST; dsDNA, one strand shown
T6 sequence: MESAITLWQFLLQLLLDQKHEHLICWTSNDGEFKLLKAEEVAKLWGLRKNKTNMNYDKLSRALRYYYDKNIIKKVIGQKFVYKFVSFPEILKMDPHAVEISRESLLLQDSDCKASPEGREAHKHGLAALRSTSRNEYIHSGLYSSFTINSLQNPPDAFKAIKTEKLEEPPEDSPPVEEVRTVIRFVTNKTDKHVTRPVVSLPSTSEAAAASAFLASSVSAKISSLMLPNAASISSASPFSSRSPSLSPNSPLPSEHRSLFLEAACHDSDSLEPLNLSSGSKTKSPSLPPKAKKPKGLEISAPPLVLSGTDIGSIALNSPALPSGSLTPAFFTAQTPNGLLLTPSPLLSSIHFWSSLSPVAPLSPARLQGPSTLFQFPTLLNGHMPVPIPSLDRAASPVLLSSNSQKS
How it was run: as §1

FEV = target: T7, FEV (Homo sapiens, UniProt Q99581 1-238); details: protein: recombinant; tags: N-terminal GST; dsDNA, one strand shown
T7 sequence: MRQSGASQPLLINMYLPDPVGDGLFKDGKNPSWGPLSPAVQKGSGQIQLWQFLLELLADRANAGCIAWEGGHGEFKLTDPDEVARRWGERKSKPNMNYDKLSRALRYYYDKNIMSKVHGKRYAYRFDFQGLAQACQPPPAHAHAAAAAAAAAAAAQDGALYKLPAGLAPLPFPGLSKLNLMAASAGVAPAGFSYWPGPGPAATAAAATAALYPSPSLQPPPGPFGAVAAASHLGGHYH
How it was run: as §1

ETV5 = ETV5 (Homo sapiens, UniProt P41161 1-510); details: protein: recombinant; tags: N-terminal GST; dsDNA, one strand shown
ETV5, sequence (P41161 whole entry): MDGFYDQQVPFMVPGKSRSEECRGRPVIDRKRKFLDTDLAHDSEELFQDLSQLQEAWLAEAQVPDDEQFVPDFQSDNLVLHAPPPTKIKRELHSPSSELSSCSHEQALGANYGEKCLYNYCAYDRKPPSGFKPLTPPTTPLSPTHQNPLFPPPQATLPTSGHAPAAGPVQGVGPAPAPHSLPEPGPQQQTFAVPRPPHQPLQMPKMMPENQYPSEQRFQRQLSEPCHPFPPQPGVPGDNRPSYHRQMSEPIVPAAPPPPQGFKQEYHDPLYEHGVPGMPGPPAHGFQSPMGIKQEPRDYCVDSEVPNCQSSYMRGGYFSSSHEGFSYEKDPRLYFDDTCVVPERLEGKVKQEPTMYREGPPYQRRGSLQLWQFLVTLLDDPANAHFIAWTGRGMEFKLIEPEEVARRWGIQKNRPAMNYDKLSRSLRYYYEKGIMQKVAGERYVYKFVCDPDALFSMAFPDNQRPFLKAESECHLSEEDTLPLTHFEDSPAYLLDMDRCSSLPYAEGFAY
How it was run: as §1

HSF1 = HSF1 (Homo sapiens, UniProt Q00613 1-529); details: protein: recombinant; tags: N-terminal GST; chain copies: 3; dsDNA, one strand shown
HSF1, sequence (Q00613 whole entry): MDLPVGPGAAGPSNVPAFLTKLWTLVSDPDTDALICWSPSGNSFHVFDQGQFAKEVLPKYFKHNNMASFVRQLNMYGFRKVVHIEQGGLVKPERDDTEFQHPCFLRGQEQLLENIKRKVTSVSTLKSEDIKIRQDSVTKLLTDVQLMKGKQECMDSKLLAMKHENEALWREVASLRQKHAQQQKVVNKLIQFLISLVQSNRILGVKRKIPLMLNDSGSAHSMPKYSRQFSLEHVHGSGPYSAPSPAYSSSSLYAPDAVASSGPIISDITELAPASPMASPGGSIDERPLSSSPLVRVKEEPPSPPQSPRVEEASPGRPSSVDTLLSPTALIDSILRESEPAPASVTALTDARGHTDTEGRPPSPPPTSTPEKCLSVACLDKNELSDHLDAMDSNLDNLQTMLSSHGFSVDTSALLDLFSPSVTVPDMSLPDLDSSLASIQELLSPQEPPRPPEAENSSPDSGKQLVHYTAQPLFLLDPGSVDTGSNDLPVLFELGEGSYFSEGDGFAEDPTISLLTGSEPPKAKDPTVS
How it was run: as §1

SPIC = target: T8, SPIC (Homo sapiens, UniProt Q8N5J4 1-248); details: protein: recombinant; tags: N-terminal GST; dsDNA, one strand shown
T8 sequence: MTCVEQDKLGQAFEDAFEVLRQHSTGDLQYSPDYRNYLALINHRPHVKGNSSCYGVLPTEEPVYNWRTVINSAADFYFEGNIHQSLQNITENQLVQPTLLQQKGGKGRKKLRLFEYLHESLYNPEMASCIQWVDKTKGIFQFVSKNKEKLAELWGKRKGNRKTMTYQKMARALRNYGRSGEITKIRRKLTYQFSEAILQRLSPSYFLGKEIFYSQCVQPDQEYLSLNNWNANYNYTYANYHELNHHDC
How it was run: as §1

ELF4 = ELF4 (Homo sapiens, UniProt Q99607 1-663); details: protein: recombinant; tags: N-terminal GST; dsDNA, one strand shown
ELF4, sequence (Q99607 whole entry): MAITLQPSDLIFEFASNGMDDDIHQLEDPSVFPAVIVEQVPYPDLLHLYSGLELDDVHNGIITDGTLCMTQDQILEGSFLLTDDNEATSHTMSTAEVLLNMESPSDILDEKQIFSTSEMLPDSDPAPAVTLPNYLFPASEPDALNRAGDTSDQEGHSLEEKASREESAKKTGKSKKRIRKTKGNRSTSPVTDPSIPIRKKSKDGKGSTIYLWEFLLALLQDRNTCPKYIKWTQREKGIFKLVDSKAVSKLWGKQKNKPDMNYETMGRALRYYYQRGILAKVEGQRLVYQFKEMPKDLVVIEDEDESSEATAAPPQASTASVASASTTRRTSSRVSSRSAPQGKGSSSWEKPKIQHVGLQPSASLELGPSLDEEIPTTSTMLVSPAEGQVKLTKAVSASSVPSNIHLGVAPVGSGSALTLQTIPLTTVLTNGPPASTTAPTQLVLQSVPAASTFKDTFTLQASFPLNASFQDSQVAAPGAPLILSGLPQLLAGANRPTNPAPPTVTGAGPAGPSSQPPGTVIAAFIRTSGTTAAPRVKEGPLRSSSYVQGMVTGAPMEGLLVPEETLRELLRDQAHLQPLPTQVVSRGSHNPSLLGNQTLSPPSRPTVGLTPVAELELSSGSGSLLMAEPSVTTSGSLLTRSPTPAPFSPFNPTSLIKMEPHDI
How it was run: as §1

ELK4 = target: T9, ELK4 (Homo sapiens, UniProt P28324-2 1-405); details: protein: recombinant; tags: N-terminal GST; dsDNA, one strand shown
T9 sequence: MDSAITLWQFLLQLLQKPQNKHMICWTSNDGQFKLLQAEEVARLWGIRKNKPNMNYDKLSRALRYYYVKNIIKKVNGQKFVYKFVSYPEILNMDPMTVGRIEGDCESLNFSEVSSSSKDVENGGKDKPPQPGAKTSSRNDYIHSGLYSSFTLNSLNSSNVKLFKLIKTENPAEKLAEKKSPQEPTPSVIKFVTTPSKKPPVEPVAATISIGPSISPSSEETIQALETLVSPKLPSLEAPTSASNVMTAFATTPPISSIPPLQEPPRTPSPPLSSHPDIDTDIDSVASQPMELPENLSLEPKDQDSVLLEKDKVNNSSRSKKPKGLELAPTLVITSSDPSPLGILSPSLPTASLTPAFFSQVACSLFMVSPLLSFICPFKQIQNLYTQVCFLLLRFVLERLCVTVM
How it was run: as §1

ETV2 = target: T10, ETV2 (Homo sapiens, UniProt O00321 1-342); details: protein: recombinant; tags: N-terminal GST; dsDNA, one strand shown
T10 sequence: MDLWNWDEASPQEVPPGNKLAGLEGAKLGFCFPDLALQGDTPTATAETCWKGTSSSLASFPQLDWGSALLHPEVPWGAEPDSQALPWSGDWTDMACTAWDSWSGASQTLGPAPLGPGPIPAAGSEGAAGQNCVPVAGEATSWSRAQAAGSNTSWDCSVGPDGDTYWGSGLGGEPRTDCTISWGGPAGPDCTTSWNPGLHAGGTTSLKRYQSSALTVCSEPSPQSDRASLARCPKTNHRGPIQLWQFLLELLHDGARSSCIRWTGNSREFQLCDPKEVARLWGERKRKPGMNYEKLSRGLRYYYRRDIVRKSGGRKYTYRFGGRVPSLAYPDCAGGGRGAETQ
How it was run: as §1

ELF3 = target: T11, ELF3 (Homo sapiens, UniProt P78545 1-371); details: protein: recombinant; tags: N-terminal GST; dsDNA, one strand shown
T11 sequence: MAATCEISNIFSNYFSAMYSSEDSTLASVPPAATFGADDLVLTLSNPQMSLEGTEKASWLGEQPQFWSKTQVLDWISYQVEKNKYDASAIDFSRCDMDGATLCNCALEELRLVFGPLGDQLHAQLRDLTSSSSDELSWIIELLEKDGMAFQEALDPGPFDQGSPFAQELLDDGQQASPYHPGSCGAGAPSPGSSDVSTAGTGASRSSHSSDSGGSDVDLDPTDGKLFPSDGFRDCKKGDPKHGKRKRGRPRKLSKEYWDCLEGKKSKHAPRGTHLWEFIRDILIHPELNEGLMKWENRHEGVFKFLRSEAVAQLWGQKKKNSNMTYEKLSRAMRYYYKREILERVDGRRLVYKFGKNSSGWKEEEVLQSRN
How it was run: as §1

CRX = CRX (Homo sapiens, UniProt O43186 1-299); details: protein: recombinant; tags: N-terminal GST; dsDNA, one strand shown
CRX, sequence (O43186 whole entry): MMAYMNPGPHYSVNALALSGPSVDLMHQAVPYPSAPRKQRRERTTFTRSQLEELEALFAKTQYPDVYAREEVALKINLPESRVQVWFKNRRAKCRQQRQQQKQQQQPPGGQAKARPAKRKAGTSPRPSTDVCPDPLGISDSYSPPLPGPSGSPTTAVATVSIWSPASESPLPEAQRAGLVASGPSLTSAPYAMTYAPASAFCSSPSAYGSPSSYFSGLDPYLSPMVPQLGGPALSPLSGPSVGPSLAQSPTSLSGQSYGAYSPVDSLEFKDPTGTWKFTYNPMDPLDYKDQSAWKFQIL
How it was run: as §1

ETV1 = ETV1 (Homo sapiens, UniProt P50549 1-477); details: protein: recombinant; tags: N-terminal GST; dsDNA, one strand shown
ETV1, sequence (P50549 whole entry): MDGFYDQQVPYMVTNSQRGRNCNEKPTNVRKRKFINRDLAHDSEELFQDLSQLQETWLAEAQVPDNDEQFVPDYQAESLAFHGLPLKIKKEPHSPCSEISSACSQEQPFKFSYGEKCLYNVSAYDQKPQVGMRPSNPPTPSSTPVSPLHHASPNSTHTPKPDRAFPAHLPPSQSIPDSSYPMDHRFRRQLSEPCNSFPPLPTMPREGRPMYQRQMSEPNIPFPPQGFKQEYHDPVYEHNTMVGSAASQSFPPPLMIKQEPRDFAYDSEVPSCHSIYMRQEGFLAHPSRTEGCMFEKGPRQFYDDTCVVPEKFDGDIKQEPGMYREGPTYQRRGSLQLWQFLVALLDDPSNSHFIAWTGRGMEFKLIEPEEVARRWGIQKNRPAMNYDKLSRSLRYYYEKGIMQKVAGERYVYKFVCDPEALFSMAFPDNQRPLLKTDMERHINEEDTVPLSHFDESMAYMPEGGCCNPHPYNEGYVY
How it was run: as §1

## TCCCCA
FLI1
  binding signal: 1.38 fold enrichment (6-mer frequency, TF over GST control)
ELK1
  binding signal: 1.29 fold enrichment (6-mer frequency, TF over GST control)
GABPA
  binding signal: 1.21 fold enrichment (6-mer frequency, TF over GST control)
ERG
  binding signal: 1.42 fold enrichment (6-mer frequency, TF over GST control)
ELF1
  binding signal: 1.39 fold enrichment (6-mer frequency, TF over GST control)
EHF
  binding signal: 1.45 fold enrichment (6-mer frequency, TF over GST control)
SPI1
  binding signal: 1.63 fold enrichment (6-mer frequency, TF over GST control)
SPIB
  binding signal: 1.16 fold enrichment (6-mer frequency, TF over GST control)
ELK3
  binding signal: 1.34 fold enrichment (6-mer frequency, TF over GST control)
FEV
  binding signal: 1.33 fold enrichment (6-mer frequency, TF over GST control)
ETV5
  binding signal: 1.41 fold enrichment (6-mer frequency, TF over GST control)
HSF1
  binding signal: 1.3 fold enrichment (6-mer frequency, TF over GST control)
SPIC
  binding signal: 1.56 fold enrichment (6-mer frequency, TF over GST control)
ELF4
  binding signal: 1.39 fold enrichment (6-mer frequency, TF over GST control)
ELK4
  binding signal: 1.58 fold enrichment (6-mer frequency, TF over GST control)
ETV2
  binding signal: 1.51 fold enrichment (6-mer frequency, TF over GST control)
ELF3
  binding signal: 1.54 fold enrichment (6-mer frequency, TF over GST control)
CRX
  binding signal: 1.43 fold enrichment (6-mer frequency, TF over GST control)
ETV1
  binding signal: 1.49 fold enrichment (6-mer frequency, TF over GST control)
